# Experimental data from PubChem BioAssay.
# Values joined by “and” are separate entries in the source; they are usually repeats but may differ in a detail not shown here. Identical values can stand only once. Active and inactive are the calls of the source. Unless noted, no stated cut-off is given here; in the data, active means inhibition above about 80%; inactive means the rest.
# Tests used:
# [1] = UWB1.289 ovarian carcinoma cell growth inhibition, synergistic combos for chromothripsis tumors, BGB or cisplatin combos (AID 1671456); conditions: UWB1.289 ovarian carcinoma cells, stronger effect = higher value;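 further: cells exposed to compound for four days; 0% = vehicle DMSO and 100% = killing by high DMSO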
# [2] = LFS_MB_2R medulloblastoma cell growth inhibition, synergistic combos for chromothripsis tumors, cisplatin combos (AID 1671457); conditions: LFS_MB_2R medulloblastoma cells, stronger effect = higher value;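 further: cells exposed to compound for four days before readout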
# [3] = MDA-MB-436 breast carcinoma cell growth inhibition, synergistic combos for chromothripsis tumors, BGB or cisplatin combos (AID 1671458; call rule not given here;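 further: cells exposed for 96 hours; 0% = vehicle DMSO and 100% = killing by high DMSO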); conditions: MDA-MB-436 breast carcinoma growth inhibition, drug combinations, stronger effect = higher value
# [4] = UWB1.289_BRCA1 ovarian cancer growth, cell-based, BGB or cisplatin combinations (AID 1671459); conditions: UWB1.289 BRCA1 ovarian carcinoma, drug combinations, stronger effect = higher value
# [5] = human astrocyte viability loss, single and combined drugs, cytotoxicity control for chromothriptic childhood tumor combination screen, cell-based, BGB or cisplatin IC20 combos (AID 1671460); conditions: Human astrocytes, drug combinations, stronger effect = higher value;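 further: cells exposed to compounds for 96 hours before viability readout; 0% = vehicle and 100% = killing control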
# [6] = growth inhibition of BT084 medulloblastoma cells, cell-based, ICGC_MB145, cisplatin and BGB IC40 combos (AID 1671461); conditions: drug combinations, stronger effect = higher value;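 further: cells exposed to drugs for 96 hours; 0% = vehicle DMSO and 100% = high DMSO full killing control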
# [7] = growth inhibition of RCMB18 medulloblastoma cells, cell-based, cisplatin and BGB IC40 combos (AID 1671462); conditions: stronger effect = higher value;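 further: cells exposed to compound for four days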
# [8] = growth inhibition of CRL1545 osteosarcoma cells, cell-based, cisplatin and BGB IC20 combos (AID 1671464); conditions: stronger effect = higher value;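 further: cells exposed to compound for 96 hours before readout; 0% = vehicle DMSO and 100% = high DMSO killing control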
# F380Y = experiment: modulators of BK channel variants, profiling panel, selectivity assay, cell-based, U2OS BacMam, thallium flux, beta subunits (AID 1259406;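 active means thallium flux through the channel raised or lowered by more than 3 SD from vehicle-only wells, actives on both sides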;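 further: initial slope of Thallos dye fluorescence rise after thallium is added; log ratio against the mean of 0.3% DMSO vehicle wells on the same plate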); conditions: at 30 µM
# F380Y/beta1 = experiment: as above; conditions: at 30 µM
# [9] = measured here: inhibition with BGB combination, at 0.05 µM
# [10] = measured here: inhibition with cisplatin combination, at 0.05 µM
# [11] = measured here: combination with cisplatin, at 0.5 µM
# [12] = measured here: combination with cisplatin, at 5 µM
# [13] = measured here: BGB combination, at 0.5 µM
# [14] = measured here: BGB combination, at 5 µM
# [15] = measured here: cisplatin combination, at 0.5 µM
# [16] = measured here: cisplatin combination, at 5 µM
# [17] = BGB combination, concentration series, at 5 µM
# [18] = cisplatin combination, concentration series, at 5 µM
# [19] = measured here: combo with BGB IC20, at 0.5 µM
# [20] = measured here: combo with cisplatin IC20, at 0.5 µM
# [21] = cisplatin combination, at 0.5 µM
# [22] = measured here: BGB IC40 combination 0.05 uM, at 0.05 µM
# [23] = measured here: BGB IC40 combination, at 0.05 µM
# [24] = measured here: with BGB IC20 combination, at 0.5 µM
# [25] = measured here: with cisplatin IC20 combination, at 0.5 µM
smiles,measurement,setting,value
CCn1cc(C(=O)O)c(=O)c2cc(F)c(N3CCNCC3)nc21,inhibition,[1]; at 0.5 µM,-10.7% (inactive) and 1.4% (inactive)
same,inhibition,[1]; [9],-29.8% and -21.6%
same,inhibition,[1]; [10],-19.7% and -11.2%
same,inhibition,[2]; at 0.5 µM,-18.7% (inactive) and -16.6% (inactive)
same,inhibition,[2]; [11],-8.22% and -12.2%
same,inhibition,[2]; [12],-10.3% and -8.58%
same,inhibition,[3]; at 0.5 µM,-9.05% (inactive) and -13.8% (inactive)
same,inhibition,[3]; [13],-10.2% and -4.34%
same,inhibition,[3]; [14],-20.2% and -12.6%
same,inhibition,[3]; [15],-12.3% and -35.3%
same,inhibition,[3]; [16],-9.88% and -14.8%
same,inhibition,[4]; [17],-1.06% and 7.56%
same,inhibition,[4]; at 0.5 µM,-12.5% (inactive) and 3.88% (inactive)
same,inhibition,[4]; [18],0.876% and 19.6%
same,inhibition,[5]; at 0.5 µM,8.11% (inactive) and 6.08% (inactive)
same,inhibition,[5]; [19],13.6% and -6.3%
same,inhibition,[5]; [20],-5.13% and 23.3%
same,inhibition,[6]; at 0.5 µM,-14.2% (inactive)
same,inhibition,[6]; [21],-20.2% and 4.87%
same,inhibition,"[6]; cisplatin combination, at 5 µM",-328% and -22.3%
same,inhibition,[6]; [22],-15.2% and 5.81%
same,inhibition,"[6]; single agent, at 5 µM",-15.6% and -14.8%
same,inhibition,[7]; at 0.5 µM,-23.5% (inactive) and -3.9% (inactive)
same,inhibition,"[7]; cisplatin combo, at 5 µM",-47.1% and 18.7%
same,inhibition,[7]; [23],-10.4% and 1.16%
same,inhibition,[7]; [11],-40.4% and 9.59%
same,inhibition,"[7]; single agent, at 5 µM",-15.2% and -21.3%
same,inhibition,[8]; at 0.5 µM,9.99% (inactive) and 6.3% (inactive)
same,inhibition,[8]; [24],-15.9% and 0.601%
same,inhibition,[8]; [25],21.7% and 9.15%
same,inhibition,"[8]; single agent, at 0.05 µM",-9.98% and 9.98%
same,inhibition,"[8]; single agent, at 5 µM",-24.6% and 24.3%
CC(C)c1nc(CN(C)C(=O)N[C@H](C(=O)N[C@@H](Cc2ccccc2)C[C@H](O)[C@H](Cc2ccccc2)NC(=O)OCc2cncs2)C(C)C)cs1,log fold change Tl+ flux,F380Y,-0.114 (active)
same,log fold change Tl+ flux,F380Y/beta1,-0.406 (active)
CCn1cc(C(=O)O)c(=O)c2cc(F)c(N3CCNC(C)C3)c(F)c21 (stereo not given),inhibition,[1]; at 0.5 µM,-5.87% (inactive) and 3.27% (inactive)
same,inhibition,[1]; [9],-15.8% and -6.81%
same,inhibition,[1]; [10],-31.3% and -16.8%
same,inhibition,[2]; at 0.5 µM,-11.7% (inactive) and -17.4% (inactive)
same,inhibition,[2]; [11],-16.5% and -22.2%
same,inhibition,[2]; [12],-74.9% and -58.2%
same,inhibition,[3]; at 0.5 µM,-41.7% (inactive) and -18.1% (inactive)
same,inhibition,[3]; [13],-27.8% and -13.8%
same,inhibition,[3]; [14],-28.2% and -9.38%
same,inhibition,[3]; [15],-66.9% and -25.1%
same,inhibition,[3]; [16],-19.8% and -29.7%
same,inhibition,[4]; [17],-32.2% and -2.47%
same,inhibition,[4]; at 0.5 µM,-9.31% (inactive) and 2.01% (inactive)
same,inhibition,[4]; [18],-6.73% and 11.3%
same,inhibition,[5]; at 0.5 µM,-10.6% (inactive) and 4.2% (inactive)
same,inhibition,[5]; [19],-11.6% and -0.829%
same,inhibition,[5]; [20],-24.3% and -1.68%
same,inhibition,[6]; at 0.5 µM,-29.5% (inactive) and -34.2% (inactive)
same,inhibition,[6]; [21],-4.32% and -19.8%
same,inhibition,"[6]; cisplatin combination, at 5 µM",-10.2% and -20.4%
same,inhibition,[6]; [22],-19.8% and -12.4%
same,inhibition,"[6]; single agent, at 5 µM",-14.7% and -12.9%
same,inhibition,[7]; at 0.5 µM,-20.2% (inactive) and -5.16% (inactive)
same,inhibition,"[7]; cisplatin combo, at 5 µM",-24.3% and 18.4%
same,inhibition,[7]; [23],-16.8% and -25.7%
same,inhibition,[7]; [11],-27.2% and 7.44%
same,inhibition,"[7]; single agent, at 5 µM",-21.5% and -4.86%
same,inhibition,[8]; at 0.5 µM,-53.2% (inactive) and 15% (inactive)
same,inhibition,[8]; [24],-48% and 1.95%
same,inhibition,[8]; [25],-59.3% and 19.8%
same,inhibition,"[8]; single agent, at 0.05 µM",-84.2% and 11.3%
same,inhibition,"[8]; single agent, at 5 µM",-56% and 4.55%
CN1CCN(c2c(F)cc3c(=O)c(C(=O)O)cn4c3c2SCC4)CC1,log fold change Tl+ flux,F380Y,0.0311 (inactive)
same,log fold change Tl+ flux,F380Y/beta1,0.0284 (inactive)
NC(=O)NO,inhibition,[1]; at 0.5 µM,5.4% (inactive)
same,inhibition,[1]; [9],5.3%
same,inhibition,[1]; [10],-10.2%
same,inhibition,[2]; at 0.5 µM,11.7% (inactive)
same,inhibition,[2]; [11],8.29%
same,inhibition,[2]; [12],17%
same,inhibition,[3]; at 0.5 µM,-8.14% (inactive)
same,inhibition,[3]; [13],-5.6%
same,inhibition,[3]; [14],-2.86%
same,inhibition,[3]; [15],-19.6%
same,inhibition,[3]; [16],19.7%
same,inhibition,[4]; [17],13.1%
same,inhibition,[4]; at 0.5 µM,4.57% (inactive)
same,inhibition,[4]; [18],15.7%
same,inhibition,[5]; at 0.5 µM,-3.17% (inactive)
same,inhibition,[5]; [19],-6.58%
same,inhibition,[5]; [20],5.32%
same,inhibition,[6]; at 0.5 µM,3.97% (inactive)
same,inhibition,[6]; [21],0.756%
same,inhibition,"[6]; cisplatin combination, at 5 µM",-27.3%
same,inhibition,[6]; [22],10.1%
same,inhibition,"[6]; single agent, at 5 µM",1.06%
same,inhibition,[7]; at 0.5 µM,12.5% (inactive)
same,inhibition,"[7]; cisplatin combo, at 5 µM",15.7%
same,inhibition,[7]; [23],-13.6%
same,inhibition,[7]; [11],28.2%
same,inhibition,"[7]; single agent, at 5 µM",-32.4%
same,inhibition,[8]; at 0.5 µM,-15.5% (inactive)
same,inhibition,[8]; [24],6.18%
same,inhibition,[8]; [25],-26.4%
same,inhibition,"[8]; single agent, at 0.05 µM",-10.2%
same,inhibition,"[8]; single agent, at 5 µM",-5.37%
